This is an account of results in PubChem BioAssay.

Test [1] in a line: blockers of polyQ-driven CASP3 activation – cell-based (AID 1583). Conditions: polyglutamine-induced caspase-3 activation, cell assay; stronger effect = higher value;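 tested at 10 µM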.
A short description of test [2]: yeast 75Q aggregation reduction – 75Q-TubU reporter (AID 1593). Conditions: Yeast 75Q polyglutamine aggregation reporter.
Test [3] is described as follows: blockers of cytochrome c efflux from mitochondria – biochemical, purified mitochondria (AID 1603).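 Note: mouse liver mitochondria challenged with calcium chloride; signal normalized to the plate average as 100%.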 Conditions: stronger effect = lower value.
A short description of test [4]: P. berghei load reduction in hepatocytes – cell-based, HepG2, luciferase luminescence, HepG2 viability, primary screen (AID 624349; in the data active = parasite load remaining mostly below about 12%, no sharp cut-off; inactive = mostly above about 10%;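 note: 100% = mean of DMSO negative control wells on the same plate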). Conditions: P. berghei liver stage in HepG2, luciferase luminescence, concentration not given here; parasite load remaining: stronger effect = lower value; viability: measured here: HepG2 viability without parasites.
The nature of test [5]: EMT-state selective cytotoxicity in co-culture – imaging, PC-3E GFP, TEM4-18 mCherry, primary screen (AID 1345086;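 active = compounds killing one labelled cell type while sparing the other, by normalised counts and ratio limits, not self-fluorescent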;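 for all read-outs here: cells exposed to compound for 72 h before imaging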;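 for red/green cell ratio (normalised): normalised mesenchymal count divided by normalised epithelial count so high means epithelial killing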). To be noted: PC-3E GFP / TEM4-18 mCherry co-culture, imaging cell counts, at 1 µM; for red/green cell ratio (normalised): actives lie on both sides, counts scaled to control wells, 1 = unselective.
The subject of test [6] is Aerobactin synthetase IucA (Klebsiella pneumoniae). The test can be described thus: inhibition of K. pneumoniae IucA enzyme – biochemical, Tocris library, absorbance (AID 1345561; call rule not given here;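 note: 100% = enzyme without compound and 0% = no enzyme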). To be noted: purified IucA enzyme assay, absorbance (OD) read-out; stronger effect = lower value;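 tested at 8 µM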.
The nature of test [7]: viability loss in pontine glioma line – cell-based, SU-DIPG-XVII, MIPE5.0, CellTiter-Glo, qHTS, dose response (AID 1347060; cut-off not given, nearly all actives have AC50 up to about 26 µM;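 for AC50: cells exposed to compound for 48 hours before viability readout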). Conditions: CellTiter-Glo ATP luminescence. A general note: Cellular ATP, detected with luciferase, serves as a proxy for viable cell number.
Test [8] can be described thus: viability loss in pontine glioma line – cell-based, SU-DIPG-XIII, MIPE4.0, CellTiter-Glo, qHTS, dose response (AID 1347061; cut-off not given, nearly all actives have AC50 up to about 37 µM;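 note: cells exposed to compound for 48 hours before readout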). To be noted: CellTiter-Glo ATP luminescence.
Test [9] in a line: viability loss in pontine glioma line – cell-based, JHH-DIPG-1, MIPE4.0, CellTiter-Glo, qHTS, dose response (AID 1347062; cut-off not given, nearly all actives have AC50 up to about 27 µM;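 for AC50: cells exposed to compound for two days before readout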). To be noted: JHH-DIPG-1 viability, CellTiter-Glo ATP luminescence.
Test [10] in a line: viability loss in pontine glioma line – cell-based, SU-DIPG-XIII, MIPE5.0, CellTiter-Glo, qHTS, dose response (AID 1347064; cut-off not given, nearly all actives have AC50 up to about 23 µM;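 for AC50: cells exposed to compound for 48 hours before the viability read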). Conditions: CellTiter-Glo ATP luminescence.
Test [11] in a line: viability loss in pontine glioma line – cell-based, SU-DIPG-XXV, MIPE5.0, CellTiter-Glo, qHTS, dose response (AID 1347065; cut-off not given, nearly all actives have AC50 up to about 26 µM;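 note: cells exposed to compound for 48 hours before ATP readout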). Conditions: CellTiter-Glo ATP luminescence.
Test [12] can be described thus: growth inhibition of DIPG cells – cell-based, MIPE4.0 library, CellTiter-Glo luminescence, qHTS (AID 1347066; cut-off not given, nearly all actives have AC50 up to about 30 µM;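 note: cells exposed to compound for 48 hours before readout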). To be noted: SU-DIPG-VI viability, CellTiter-Glo ATP luminescence.
Test [13] in a line: JHH-DIPG-1 glioma cell viability, MIPE5.0 library, CellTiter-Glo luminescence, qHTS (AID 1347067; cut-off not given, nearly all actives have AC50 up to about 26 µM;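 note: cells exposed to compound for 48 hours before readout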). Conditions: JHH-DIPG-1 glioma viability, CellTiter-Glo ATP luminescence.
Test [14] can be described thus: growth inhibition of DIPG cells – cell-based, MIPE5.0 library, qHTS (AID 1347068; cut-off not given, nearly all actives have IC50 up to about 30 µM;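 for IC50: cells exposed to compound for 48 hours before viability readout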). To be noted: SU-DIPG-XXV viability.
Test [15] in a line: viability loss with induced miR-34 in A549 – imaging, A549 dox-inducible miR-34, nuclei and caspase counts, primary screen (AID 1347080;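 active = compounds whose cell count with miR-34 switched on is under 0.7 times the count with it off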). Conditions: A549 miR-34 inducible, Hoechst nuclei count, 48 h.
A short description of test [16]: galactose survival enhancers in mitochondrial complex I cybrids – cell-based, galactose medium, ATP luminescence, primary screen (AID 1645843;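 active = z-score of at least 1.8 in each of two replicates, scored against plate mean and spread of sample wells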;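 note: positive z means more ATP and so rescue of galactose-driven cybrid death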). Conditions: complex I mutant cybrid cells, 72 h, stronger effect = higher value.
Test [17] in a line: compounds altering HSF1 focus formation in cells – imaging, Selleck Cancer Library (AID 1347162; in the data active = plate-normalised HSF1 focus index below about 0.46). To be noted: human cells, HSF1 nuclear foci imaging, at 10 µM; SSMD: measured here: HSF1 foci SSMD mean; cell count: measured here: cell number; plate-normalised HSF1 focus index: stronger effect = lower value.
Test [18] is described as follows: MELAS cybrid and Rieske KO viability enhancers – cell-based, MELAS cybrids, Rieske KO mouse fibroblasts, CellTiter-Glo, primary screen (AID 1508586;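 active = mean z-score across replicates of 1.96 or higher in either the MELAS or the Rieske mutant cell line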;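 note: z relative to plate mean and SD of compound and empty wells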). Conditions: low glucose.
A short description of test [19]: drug combination growth inhibition, ovarian cancer – cell-based, oncology-focused library, rucaparib conditional, profiling panel (AID 1508598). Conditions: patient-derived ovarian cancer cells, CellTiter-Glo viability, 144 h, stronger effect = lower value.
The mark [20] stands for this setting: measured here: epithelial PC-3E GFP cell survival.
[21] abbreviates: measured here: mesenchymal TEM4-18 mCherry cell survival.
Setting [22] is: stronger effect = lower value, cell number ratio, induced over uninduced.
Where [23] appears, read: measured here: relative caspase fold change +Dox/-Dox.
Setting [24] is: measured here: total cells with miR-34 induction, stronger effect = lower value.
The mark [25] stands for this setting: measured here: total cells without miR-34 induction.

Where “and” joins values, the source holds several entries; their conditions need not be identical. Equal values may be shown once. Results filed as inconclusive are left out. Calls of active or inactive are those of the source.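 Rule for the calls, unless noted: active = normalized viability below 100% at a tested concentration; inactive = the rest.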

Broadly, the inhibition is the drop in the measured response relative to a control, in per cent. A word on the viability: it is a read-out of living cells in per cent, often relative to untreated cells. As to `NC[C@H]1O[C@H](O[C@H]2C(O[C@@H]3O[C@H](CO)[C@@H](O)[C@H]3O)[C@@H](O)[C@H](N)C[C@@H]2N)[C@H](N)[C@@H](O)[C@@H]1O` (some centres not stated), the inhibition in test [1] was -18.6%. Besides, in test [2], the score was determined as 1.41. Moreover, in [3], the cytochrome c release ratio worked out at 0.95. Also, in test [4], the parasite load remaining is 166% (inactive) and the viability is 89%. Also, in test [5], the red/green cell ratio (normalised) was 0.87 (inactive). The molecule also registered a normalised cell number in test [5] (setting [20]) of 1.26. In [5] (setting [21]), this molecule displayed a normalised cell number of 1.1.

By remaining activity is commonly meant the signal under treatment as a percentage of the control signal. As for `CCN(c1ccccc1)c1cc(NC)[n+](C)c(C)n1`, the remaining activity in [6] is 84.7% (inactive). In addition, the molecule was classed as inactive in test [7], in [8], in test [9], in [10], in [11] and in test [12]. Also, the result in test [13] and in test [14] was inactive. For the same molecule, the values for the fold change in [15] (setting [22]) and in test [15] (setting [23]) were 1.03 (inactive) and 0.719, respectively. Also, the values for the cell count in [15] (setting [24]) and in [15] (setting [25]) were 7990 and 7790, respectively. Also, the z-score in test [16] was 0.245 (inactive).

In the case of `C1CCN2C[C@H]3C[C@H](CN4CCCC[C@@H]34)[C@H]2C1`, the inhibition in test [1] was -43.7%. The score in [2] is 1.18. Further, the cytochrome c release ratio in [3] amounted to 1.05. For the same molecule, the red/green cell ratio (normalised) in test [5] is 1.01 (inactive). The normalised cell number worked out at 1.18 in test [5] (setting [20]) and 1.19 in test [5] (setting [21]).

Regarding `NC(COCc1ccccc1)C(=O)O` (configuration not stated), in [1], the inhibition amounted to 2.09%. In test [2], this molecule registered a score of 1.43. Further, the cytochrome c release ratio in test [3] was 0.75. Further, in [5], the red/green cell ratio (normalised) was 0.87 (inactive). Moreover, the values for the normalised cell number in test [5] (setting [20]) and in [5] (setting [21]) were 1.19 and 1.04, respectively.

One may read the AC50 as the concentration at which the activity in the assay is half-maximal. Broadly, the IC50 is the concentration that gives 50% inhibition. Turning to `NC(=O)Nc1sc(-c2ccc(F)cc2)cc1C(N)=O`, the parasite load remaining in test [4] is 72.5% (inactive). Also, the viability in test [4] is 79.5%; in [19] (at 0.000305 µM, OCI-C5x cells, with rucaparib 10 µM, 100% = cells with rucaparib alone), 113% (inactive); in test [19] (at 0.000305 µM, OCI-C5x cells, without rucaparib), 127% (inactive); in test [19] (at 0.000305 µM, OCI-P5x cells, with rucaparib 20 µM, 100% = cells with rucaparib alone), 116% (inactive); in test [19] (at 0.000305 µM, OCI-P5x cells, without rucaparib) it was 109% (inactive); in test [19] (at 0.00122 µM, OCI-C5x cells, with rucaparib 10 µM, 100% = cells with rucaparib alone) it was 118% (inactive). For the same molecule, the viability is 126% (inactive) in [19] (at 0.00122 µM, OCI-C5x cells, without rucaparib); 106% (inactive) in [19] (at 0.00122 µM, OCI-P5x cells, with rucaparib 20 µM, 100% = cells with rucaparib alone); 106% (inactive) in [19] (at 0.00122 µM, OCI-P5x cells, without rucaparib); 124% (inactive) in test [19] (at 0.00488 µM, OCI-C5x cells, with rucaparib 10 µM, 100% = cells with rucaparib alone); 131% (inactive) in [19] (at 0.00488 µM, OCI-C5x cells, without rucaparib); 105% (inactive) in test [19] (at 0.00488 µM, OCI-P5x cells, with rucaparib 20 µM, 100% = cells with rucaparib alone). Also, the viability in test [19] (at 0.00488 µM, OCI-P5x cells, without rucaparib) is 104% (inactive); in [19] (at 0.0195 µM, OCI-C5x cells, with rucaparib 10 µM, 100% = cells with rucaparib alone) it was 115% (inactive); in test [19] (at 0.0195 µM, OCI-C5x cells, without rucaparib), 108% (inactive); in test [19] (at 0.0195 µM, OCI-P5x cells, with rucaparib 20 µM, 100% = cells with rucaparib alone), 102% (inactive); in test [19] (at 0.0195 µM, OCI-P5x cells, without rucaparib), 101% (inactive); in test [19] (at 0.0781 µM, OCI-C5x cells, with rucaparib 10 µM, 100% = cells with rucaparib alone), 115% (inactive). In addition, the viability in test [19] (at 0.0781 µM, OCI-C5x cells, without rucaparib) is 109% (inactive); in test [19] (at 0.0781 µM, OCI-P5x cells, with rucaparib 20 µM, 100% = cells with rucaparib alone), 102% (inactive); in test [19] (at 0.0781 µM, OCI-P5x cells, without rucaparib), 98.9% (active); in test [19] (at 0.313 µM, OCI-C5x cells, with rucaparib 10 µM, 100% = cells with rucaparib alone) it was 124% (inactive); in [19] (at 0.313 µM, OCI-C5x cells, without rucaparib) it was 105% (inactive); in test [19] (at 0.313 µM, OCI-P5x cells, with rucaparib 20 µM, 100% = cells with rucaparib alone), 95.8% (active). Moreover, the viability in test [19] (at 0.313 µM, OCI-P5x cells, without rucaparib) is 93% (active); in test [19] (at 1.25 µM, OCI-C5x cells, with rucaparib 10 µM, 100% = cells with rucaparib alone) it was 125% (inactive); in test [19] (at 1.25 µM, OCI-C5x cells, without rucaparib) it was 104% (inactive); in [19] (at 1.25 µM, OCI-P5x cells, with rucaparib 20 µM, 100% = cells with rucaparib alone), 92.8% (active); in test [19] (at 1.25 µM, OCI-P5x cells, without rucaparib), 87.7% (active); in test [19] (at 5 µM, OCI-C5x cells, with rucaparib 10 µM, 100% = cells with rucaparib alone), 95.3% (active). Moreover, the viability is 67.2% (active) in test [19] (at 5 µM, OCI-C5x cells, without rucaparib); 39% (active) in test [19] (at 5 µM, OCI-P5x cells, with rucaparib 20 µM, 100% = cells with rucaparib alone); 60.3% (active) in test [19] (at 5 µM, OCI-P5x cells, without rucaparib). The remaining activity in test [6] is 122% (inactive). For the same molecule, the AC50 in test [7] is 9.34 µM (active); in [8], 11.8 µM (active); in test [9], 4.69 µM (active); in test [10] it was 20.9 µM (active); in test [11], 7.42 µM (active); in [12], 16.6 µM (active). Further, the half-maximal activity concentration (AC50) in test [13] was 5.9 µM (active). Besides, the IC50 in test [14] is 14.8 µM (active). Also, the fold change is 0.943 (inactive) and 1.1 (inactive) in test [15] (setting [22]); 0.476 and 0.704 in [15] (setting [23]). In addition, the cell count in test [15] (setting [24]) is 1490 and 2380; in test [15] (setting [25]), 1580 and 2160; in test [17], 6750. Also, in test [17], the SSMD is -1.15. Besides, in test [17], the plate-normalised HSF1 focus index is 0.95 (inactive). Further, the z-score in test [18] (MELAS cybrid survival, CellTiter-Glo 48 h, stronger effect = higher value) is 0.0212 (inactive); in [18] (Rieske KO mouse fibroblast survival, CellTiter-Glo 72 h), 0.196; in [16], 0.96 (inactive).
